Screens: PubChem, National Center for Advancing Translational Sciences (NCATS)
Shown are actives, neighbours in structure and some others; about 1.4% of the full set was active somewhere.
BRCA1 expr up – increases BRCA1 expression | MCF7-BRCA1-FFLuc reporter, luminescence, 48 h; response scale: scaled: vehicle 0%, 10 µM genistein 100% | Potency, µM (top dose mostly 46.1 µM), for inactives: at the top dose activation, hits mostly activators | 380,000 compounds, 1.1% hits | AID 624202; further: nearly all actives have a fitted effect of over 80% in size
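MCF7-BRCA1-FFLuc cells, 2000/well in phenol-red-free MEM, attached 2 h then treated 48 h at 37 C. Luciferase luminescence read 15 min after reagent; normalized to genistein maximum activation (10microM) and DMSO, concentration-response fitted.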
EPAC1 antag – antagonists of human EPAC1; O95398; EPAC1 GEF assay, Rap1b-BODIPY-GDP exchange fluorescence; Potency, µM (series often up to 115 µM), inactives show top-dose activity change, negative = inhibition, actives largely listed as inhibitors; 360,000 compounds, 0.14% hits;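 further: plate controls were vehicle for no effect and positive control for full effect; nearly all actives have a fitted effect of over 50% in size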
EPAC2 antag – EPAC2 (human) antagonism. Potency, µM (top dose mostly 114 µM), for the others: top-dose activity, negative = inhibition, usual class: inhibitors. EPAC2 GEF exchange of Rap1B-BODIPY-GDP, fluorescence. 360,000 compounds, 0.18% hits. Q8WZA2; further: on the % scale 0 is the no-effect control and ±100 the full control effect; nearly all actives have a fitted effect of over 45% in size
EPAC2 agonist – activates human EPAC2 exchange factor; 360,000 compounds, 0.079% hits; EPAC2 activation, biochemical qHTS; response scale: 100% = 6.5 mM cAMP response; AID 720711; Q8WZA2; Potency, µM (highest dose often 154 µM), for the others: at the top dose activation, usual class: activators; further: nearly all actives have a fitted effect of over 50% in size
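Nucleotide exchange monitored as fluorescence drop when BODIPY-GDP leaves Rap1B. Reaction: 100 nM EPAC2, 250 nM RAP1B-BODIPY-GDP, 50 uM GDP, room temperature, kinetic read over 30 min. Activity expressed relative to 6.5 mM cAMP.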
USP1 inh – USP1/UAF1 (human) deubiquitinase inhibition | recombinant USP1/UAF1, Ub-Rhodamine cleavage fluorescence | Potency, µM (top dose mostly 57.1 µM), without a hit: top-dose activity change, negative = inhibition, hits mostly inhibitors | 390,000 compounds, 0.23% hits; further: on the % scale 0 is the no-effect control and ±100 the full control effect; nearly all actives have a fitted effect of over 60% in size
Target sequence (O94782 whole entry, looked up): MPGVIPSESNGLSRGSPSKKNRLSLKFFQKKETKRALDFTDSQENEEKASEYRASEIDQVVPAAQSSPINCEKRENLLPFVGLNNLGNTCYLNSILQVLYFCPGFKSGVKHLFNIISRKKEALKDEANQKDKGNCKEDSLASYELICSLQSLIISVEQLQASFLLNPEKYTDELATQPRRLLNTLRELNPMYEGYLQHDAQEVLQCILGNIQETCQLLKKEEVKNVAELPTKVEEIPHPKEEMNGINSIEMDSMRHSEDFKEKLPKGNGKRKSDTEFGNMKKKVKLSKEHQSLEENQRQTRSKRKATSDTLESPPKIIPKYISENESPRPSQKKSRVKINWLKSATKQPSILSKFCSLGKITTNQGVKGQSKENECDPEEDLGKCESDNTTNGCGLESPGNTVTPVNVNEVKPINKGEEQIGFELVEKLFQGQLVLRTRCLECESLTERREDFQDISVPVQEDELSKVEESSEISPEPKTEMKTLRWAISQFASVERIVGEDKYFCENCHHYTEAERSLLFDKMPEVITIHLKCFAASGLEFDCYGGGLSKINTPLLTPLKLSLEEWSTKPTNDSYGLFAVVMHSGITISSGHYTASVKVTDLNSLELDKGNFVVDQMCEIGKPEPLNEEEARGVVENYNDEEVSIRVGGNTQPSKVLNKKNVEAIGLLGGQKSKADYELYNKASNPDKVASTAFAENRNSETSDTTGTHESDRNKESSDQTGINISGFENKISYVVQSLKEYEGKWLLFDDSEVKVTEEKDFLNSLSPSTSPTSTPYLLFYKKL
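In this screen, compounds sit with the deubiquitinase complex (1nM) for 15 min at room temperature before Ub-Rho is added at 150nM final. Fluorescence rise is then followed for 6 reads every 60 seconds.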
EPAC1 ag – activates human EPAC1 exchange factor; AID 720707; EPAC1 agonist qHTS, biochemical assay; response scale: 100% = response to 6.5 mM cAMP; Potency, µM (highest dose often 154 µM), for the others: at the highest dose activation, most hits filed as activators; 360,000 compounds, 0.073% hits; O95398; further: nearly all actives have a fitted effect of over 60% in size
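Nucleotide exchange assay: 100 nM EPAC1 with 250 nM Rap1B loaded with BODIPY-GDP and 50 uM GDP, room temperature. Fluorescence (480/540 nm) read every 5 min for 30 min; signal change normalized to 6.5 mM cAMP as full agonist.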
Starred values were filed as active, the others as inactive; ? = inconclusive; nt = no result shown. The call rests on the fitted dose curve; in most records, active means well fitted curve in the direction sought with a large enough effect; inconclusive means small, poorly fitted or top-dose-only effect, or another doubt; inactive means no such curve, though single readings can be large; an effect the other way counts as inactive or inconclusive. Potency means the concentration at half of the fitted maximal effect.

SMILES	BRCA1 expr up	EPAC1 antag	EPAC2 antag	EPAC2 agonist	USP1 inh	EPAC1 ag
CCCCc1ccc(C(=O)COC(=O)c2ccc3nc(C)c(C)nc3c2)cc1	40%	nt	nt	nt	nt	nt
Cc1ccc(/C=C2\CCC(C3CCCC3)C2=O)cc1 (stereo not given)	13µM*	3%	4%	8%	-20%	9%
CC(C)CCOCc1nc2sc3c(c2c(=O)[nH]1)CCC(C)C3 (stereo not given)	13µM*	16%	-3%	4%	?	8%
O=C(O)/C=C/c1ccc2ccccc2c1	4%	nt	nt	nt	nt	nt
c1ccc(-c2ccc3ccccc3n2)cc1	11µM*	6%	-12%	15%	-10%	2%
COc1ccc(C(=O)CC(=O)c2ccccc2O)cc1OC	13µM*	2%	-1%	20%	-17%	23%
O=C(Nc1ccc(C(=O)N2CCOCC2)cc1)Nc1cccc(Cl)c1	11µM*	-9%	2%	-14%	-6%	-10%
CC(C)(C)c1ccc(-c2nnc(SCC(=O)NC3CC3)o2)cc1	13%	?	0%	10%	-8%	4%
N#Cc1cc(C#N)c(N2CCN(c3cccc(Cl)n3)CC2)nc1N	8.9µM*	-4%	-2%	13%	-12%	11%
Cc1cc(N)ccc1-n1nc2ccccc2n1	2%	3%	2%	20%	-19%	6%
c1ccc(CSc2ccc(-c3ccco3)nn2)cc1	3.2µM*	-13%	-2%	-1%	-19%	-1%
CC(C)C(NC(=O)c1c(F)cccc1F)C(=O)N1CCN(c2ncccn2)CC1 (stereo not given)	3%	-2%	16%	4%	-23%	-4%
Cc1cc2nc(-c3ccc(SCc4ccc(C(=O)O)cc4)nc3)[nH]c2cc1C	11µM*	-18%	-15%	-2%	?	-2%
CCOC1=CC2=C(C(=O)C(Cl)=CC2=O)[C@@H]2CN(S(=O)(=O)c3ccc(C)cc3)[C@@H](c3ccccc3)[C@H]12	-30%	56µM*	-4%	2%	nt	-5%
O=C(Nc1ccccc1)n1cc(-c2ccccn2)c(N2CCOCC2)n1	-5%	-20%	14%	2%	-2%	6%
C[C@@H]1CN([C@@H](C)CO)C(=O)CCCn2nncc2CO[C@H]1CN(C)C(=O)Nc1ccccc1F	5%	-12%	5%	17%	-16%	-29%
Oc1ccc(Nc2ncnc3ccccc23)cc1	17%	-37%	6%	3%	7%	-9%
COc1ccccc1N=c1oc2cc(O)ccc2cc1C(N)=O	10µM*	-23%	1%	-12%	-12%	-11%
CCOC(=O)N1CCN(C(=O)c2ccc3oc(CCCc4ccccc4)nc3c2)CC1	?	-24%	7%	-1%	-17%	11%
COc1ccc(C(=O)/C=C/c2ccc(N(C)C)cc2)c(OC)c1	-56%	17%	57%	-26%	22µM*	100µM*
C/C(NC(=O)c1ccccc1)=C1/C(=O)CC2C1C2(C)C (stereo not given)	11µM*	-11%	-1%	-4%	-11%	-9%
COc1cccc(N2CCN(C(=O)c3cccc(NC(=O)C4=C(C)OCCS4)c3)CC2)c1	-9%	5%	2%	9%	-34%	12%
CC(O)[C@H]1CC[C@H]2[C@@H]3CC[C@H]4C[C@@H](O)CC[C@]4(C)[C@H]3/C(=N/O)C[C@]12C (stereo not given in full)	-24%	-10%	4%	-3%	-14%	-13%
c1c2c(cc3sc(N4CCOCC4)nc13)OCO2	13%	-6%	-7%	3%	-7%	2%
Cc1nnc(Sc2cc(NCCCO)c([N+](=O)[O-])c3nonc23)s1	6%	40µM*	18%	14%	14µM*	3%
SMILES	BRCA1 expr up	EPAC1 antag	EPAC2 antag	EPAC2 agonist	USP1 inh	EPAC1 ag
COc1ccc(Cn2c(O)c(/C=N/NC(=O)c3cccnc3)c3ccccc3c2=O)cc1	-77%	-27%	-8%	11%	32µM*	13%
Cc1ccc(N/C=C/C(=O)c2ccc(C)cc2)cc1	113%	2%	6%	-2%	-20%	5%
C=CCSc1nncn1/N=C/c1ccc(OC)cc1	2.2µM*	11%	11%	-1%	-13%	1%
Clc1ccc(C2Nc3cccc4cccc(c34)N2)c(Cl)c1	-28%	-6%	10µM*	6%	-26%	11%
COc1cc(Cl)ccc1OCc1cc(C(=O)N2CCN(C)C(=O)[C@@H]2C)no1	10µM*	6%	-5%	2%	-9%	3%
CCOC(=O)CSc1nc2ccc(C)cc2cc1C#N	4µM*	3%	11%	1%	?	-3%
Cc1cc(C)c(NC(=O)CCN2C(=O)c3ccccc3S2(=O)=O)c(C)c1	1%	0%	15%	3%	-22%	-3%
CCCc1cc(=O)[nH]c(SCC(=O)N2CCOCC2)n1	-15%	-8%	2%	6%	6%	6%
O=C(CSc1nc(-c2ccccc2)ns1)N1CCOCC1	4µM*	-8%	-9%	-1%	-25%	-1%
CN(C)c1ccc(N=Cc2nc(-c3ccccc3)oc2OC(=O)c2ccccc2)cc1	87%	35%	20%	15%	-15%	3%
COc1ccc(C(=O)COC(=O)C2CCN(c3ccc(C(F)(F)F)cn3)CC2)c(OC)c1	-39%	1%	4%	-7%	-27%	1%
Cc1ccc(C2=N/C(=C/N3CCOCC3)C(=O)O2)cc1	8.9µM*	-4%	-1%	1%	-18%	-4%
COc1ccc2oc(C(=O)N(C)CCOc3ccccc3)c(C)c2c1	11µM*	3%	-14%	3%	-20%	9%
O=C(Cn1nnc(-c2ccccc2)n1)N1CCCCC1	84%	8%	1%	-8%	-6%	3%
CN1CCCN(S(=O)(=O)c2cccc(C(F)(F)F)c2)c2nc3ccccc3nc21	6%	12%	-7%	4%	-20%	2%
FC(F)(F)c1cccc(-c2cc3nc(NCCCn4ccnc4)ccn3n2)c1	32%	-23%	-5%	-1%	nt	-8%
O=C(CC(c1ccccc1)c1ccccc1)Nc1ccc(Cl)cn1	-68%	-9%	-15%	6.3µM*	-15%	16%
O=C(Nc1ccc2c(c1)OCO2)c1cccc(F)c1	11µM*	9%	5%	3%	-17%	-2%
O=C(NCC1CC1)c1cccc2c1C(=O)c1ccc(-c3ccc(OC(F)(F)F)cc3)cc1S2(=O)=O	8%	-17%	?	-4%	19%	-5%
CCC(=O)Nc1cccc(C(=O)OCC(=O)c2ccccc2Cl)c1	7.9µM*	11%	11%	-3%	-13%	-1%
